These results are taken from PubChem BioAssay.

Assay [1] in a line: binders of probe aFSTL3 on microarray, primary screen, stem cell growth factor project, biochemical, small-molecule microarray, fluorescence 635/667 (AID 1064).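 Further: measures binding of the biotinylated anti-FSTL3 antibody to printed compounds.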 To be noted: higher = more signal.
Assay [2] in a line: binders from COS7 lysate, DM2A8 probe, primary screen, torsin A project, cell lysate, small-molecule microarray, fluorescence 635/667 (AID 1065). To be noted: higher = more signal, COS7 lysate expressing mutant human TOR1A.
The nature of assay [3]: binders of probe aFGF2 on microarray, primary screen, stem cell growth factor project, biochemical, small-molecule microarray, fluorescence 635/667 (AID 1067).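 Further: measures binding of biotinylated aFGF2 protein to printed compounds on slides; z-score merges feature fluorescence and signal-to-noise across triplicate slides.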 Particulars: higher = more signal.
Assay [4] can be described thus: binders of probe aFGF10 on microarray, primary screen, stem cell growth factor project, biochemical, small-molecule microarray, fluorescence 635/667 (AID 1071).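 Further: score merges 667 nm spot intensity and signal to noise from triplicate slides.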 To be noted: higher = more signal.
The target in assay [5] is Neurogenic locus notch homolog protein 2 (Homo sapiens) (UniProt Q04721). Description: Notch2 binders on small-molecule microarrays, primary screen, biochemical, small-molecule microarray, 635 nm fluorescence, stem cell growth factors (AID 1073). To be noted: Notch2 binding, higher = more signal.
The target in assay [6] is Pro-neuregulin-1, membrane-bound isoform (Homo sapiens) (UniProt Q02297). Description: NRG1 binders on small-molecule microarrays, primary screen, psychiatric disease protein project, biochemical, small-molecule microarray, fluorescence 635/667 (AID 1075).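 Further: score combines 667 nm spot fluorescence with signal to noise.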 To be noted: NRG1 binding, 635 nm fluorescence, higher = more signal.
Pro-neuregulin-1, membrane-bound isoform (Homo sapiens), sequence (Q02297 whole entry, looked up, the tested form may be a part, canonical isoform): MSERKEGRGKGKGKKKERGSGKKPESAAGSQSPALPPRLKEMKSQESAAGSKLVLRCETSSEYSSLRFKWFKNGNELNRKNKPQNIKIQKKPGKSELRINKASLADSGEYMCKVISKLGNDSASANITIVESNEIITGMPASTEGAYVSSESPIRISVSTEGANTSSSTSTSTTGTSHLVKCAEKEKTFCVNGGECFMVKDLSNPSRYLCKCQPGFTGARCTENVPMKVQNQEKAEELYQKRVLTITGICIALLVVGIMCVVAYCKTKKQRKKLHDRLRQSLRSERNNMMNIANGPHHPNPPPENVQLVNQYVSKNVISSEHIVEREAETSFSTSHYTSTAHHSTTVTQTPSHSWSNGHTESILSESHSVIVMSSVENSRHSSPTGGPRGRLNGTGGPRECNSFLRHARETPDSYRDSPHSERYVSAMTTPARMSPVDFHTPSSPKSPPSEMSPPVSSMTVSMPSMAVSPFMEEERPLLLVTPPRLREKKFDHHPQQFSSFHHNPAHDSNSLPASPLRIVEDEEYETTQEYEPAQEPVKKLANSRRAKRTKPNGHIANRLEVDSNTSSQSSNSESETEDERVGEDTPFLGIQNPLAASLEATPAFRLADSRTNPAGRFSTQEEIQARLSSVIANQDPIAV
For assay [7], the system named is Neuregulin-1 EGF-like domain. Briefly: binders of neuregulin-1 EGF-like domain, primary screen, biochemical, small-molecule microarray, 635 nm fluorescence (AID 1081).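 Further: binding of the protein to compounds printed on small-molecule microarray slides.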 To be noted: small-molecule microarray binding, higher = more signal.
Assay [8] in a line: FRG1 promoter luciferase signal modulators, primary screen, FRG1 inhibition for FSHD, cell-based, C2C12 myotubes, firefly/Renilla luciferase, luminescence (AID 1084). To be noted: higher = more signal, called active from +8 up or from −8 down.
Assay [9] is described as follows: binders of probe aFST on microarray, primary screen, stem cell growth factor project, biochemical, small-molecule microarray, fluorescence 635/667 (AID 1086).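 Further: score merges 667 nm fluorescence with signal-to-noise of each printed compound spot.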 To be noted: higher = more signal.
A short description of assay [10]: binders of probe aHhip on microarray, primary screen, stem cell growth factor project, biochemical, small-molecule microarray, fluorescence 635/667 (AID 1087).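 Further: score merges spot fluorescence at 667nm with spot signal to noise ratio.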 Particulars: higher = more signal.
The subject of assay [11] is PRMT1 (protein arginine N-methyltransferase 1). Description: PRMT1 binders on small-molecule microarrays, primary screen, biochemical, small-molecule microarray, 635 nm fluorescence (AID 1088).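 Further: binding of Prmt1 protein to compounds spotted on small-molecule microarray slides.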 To be noted: small-molecule microarray binding, higher = more signal.
Assay [12] can be described thus: yeast growth modulation, basal conditions, primary screen, YJM789 clinical isolate, OD600, 24 h (AID 1089).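 Further: growth of clinical yeast isolate S. cerevisiae YJM 789 seeded 1000 cells per well; test concentration not given here.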 To be noted: S. cerevisiae YJM789 growth, higher = more signal, called active from +8 up or from −8 down.
Assay [13] can be described thus: fission yeast growth modulation, primary screen, strain 972, OD600, 24 h, no modulator (AID 1090).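 Further: basal condition with compound alone and no growth modifier present; test concentration not given here.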 Particulars: S. pombe 972 growth, higher = more signal, called active from +8 up or from −8 down.
Assay [14] in a line: S. cerevisiae growth modulation with rapamycin, primary screen, strain BY4716, OD600, 96 h (AID 1091). Further: test concentration not given here. Particulars: higher = more signal, called active from +8 up or from −8 down.
In assay [15] the target is Torsin-1A-interacting protein 2 (Homo sapiens) (UniProt Q8NFQ8). Description: LULL1 binders on small-molecule microarray, primary screen, cell lysate, human LULL1 lysate, 635/667 nm fluorescence (AID 1092).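 Further: probe is lysate of COS7 cells overexpressing human LULL1; score merges per-feature 667 nm fluorescence with signal-to-noise.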 To be noted: hLULL1 lysate binding, 635 nm fluorescence, higher = more signal.
Torsin-1A-interacting protein 2 (Homo sapiens), sequence (Q8NFQ8 whole entry, looked up): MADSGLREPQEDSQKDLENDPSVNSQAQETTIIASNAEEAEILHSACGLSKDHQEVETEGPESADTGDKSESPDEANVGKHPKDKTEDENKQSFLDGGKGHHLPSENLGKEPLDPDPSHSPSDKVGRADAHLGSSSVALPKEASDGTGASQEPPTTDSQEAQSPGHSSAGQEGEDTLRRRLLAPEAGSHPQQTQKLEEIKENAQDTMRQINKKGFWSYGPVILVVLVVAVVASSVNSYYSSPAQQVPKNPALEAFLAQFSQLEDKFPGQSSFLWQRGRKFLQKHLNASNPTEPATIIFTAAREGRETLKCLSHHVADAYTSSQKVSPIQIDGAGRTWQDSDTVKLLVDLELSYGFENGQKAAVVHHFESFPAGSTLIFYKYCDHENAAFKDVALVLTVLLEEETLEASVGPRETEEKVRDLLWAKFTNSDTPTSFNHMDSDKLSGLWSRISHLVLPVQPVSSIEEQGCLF
Assay [16] in a line: E. coli growth modulation, two-sided OD650, primary screen, E. coli filamentation project, strain DRC41, 24 h (AID 1093).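 Further: MC1000 strain lacking acrAB efflux and sulA so SOS filamentation is blocked; test concentration not given here.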 To be noted: OD650, 24 h, higher = more signal, called active from +8 up or from −8 down.
A short description of assay [17]: small-molecule microarray binders of probe aLefty2, primary screen, biochemical, biotinylated probe, 635/667 nm fluorescence (AID 1094).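 Further: score merges spot fluorescence near 667 nm with spot signal-to-noise ratio.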 To be noted: higher = more signal.
For assay [18], the system named is Noggin (protein binding on small-molecule microarray). Briefly: Noggin binders on small-molecule microarray, primary screen, biochemical, 635/667 nm fluorescence (AID 1095).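 Further: score merges 667 nm feature fluorescence with signal to noise over triplicate slides.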 To be noted: 635 nm fluorescence, higher = more signal.
For assay [19], the target named is Neurogenic locus notch homolog protein 3 (Homo sapiens) (UniProt Q9UM47). Briefly: NOTCH3 binders on small-molecule microarray, primary screen, biochemical, 635/667 nm fluorescence (AID 1096). To be noted: NOTCH3 binding, 635 nm fluorescence, higher = more signal.
Neurogenic locus notch homolog protein 3 (Homo sapiens), sequence (Q9UM47 whole entry, looked up): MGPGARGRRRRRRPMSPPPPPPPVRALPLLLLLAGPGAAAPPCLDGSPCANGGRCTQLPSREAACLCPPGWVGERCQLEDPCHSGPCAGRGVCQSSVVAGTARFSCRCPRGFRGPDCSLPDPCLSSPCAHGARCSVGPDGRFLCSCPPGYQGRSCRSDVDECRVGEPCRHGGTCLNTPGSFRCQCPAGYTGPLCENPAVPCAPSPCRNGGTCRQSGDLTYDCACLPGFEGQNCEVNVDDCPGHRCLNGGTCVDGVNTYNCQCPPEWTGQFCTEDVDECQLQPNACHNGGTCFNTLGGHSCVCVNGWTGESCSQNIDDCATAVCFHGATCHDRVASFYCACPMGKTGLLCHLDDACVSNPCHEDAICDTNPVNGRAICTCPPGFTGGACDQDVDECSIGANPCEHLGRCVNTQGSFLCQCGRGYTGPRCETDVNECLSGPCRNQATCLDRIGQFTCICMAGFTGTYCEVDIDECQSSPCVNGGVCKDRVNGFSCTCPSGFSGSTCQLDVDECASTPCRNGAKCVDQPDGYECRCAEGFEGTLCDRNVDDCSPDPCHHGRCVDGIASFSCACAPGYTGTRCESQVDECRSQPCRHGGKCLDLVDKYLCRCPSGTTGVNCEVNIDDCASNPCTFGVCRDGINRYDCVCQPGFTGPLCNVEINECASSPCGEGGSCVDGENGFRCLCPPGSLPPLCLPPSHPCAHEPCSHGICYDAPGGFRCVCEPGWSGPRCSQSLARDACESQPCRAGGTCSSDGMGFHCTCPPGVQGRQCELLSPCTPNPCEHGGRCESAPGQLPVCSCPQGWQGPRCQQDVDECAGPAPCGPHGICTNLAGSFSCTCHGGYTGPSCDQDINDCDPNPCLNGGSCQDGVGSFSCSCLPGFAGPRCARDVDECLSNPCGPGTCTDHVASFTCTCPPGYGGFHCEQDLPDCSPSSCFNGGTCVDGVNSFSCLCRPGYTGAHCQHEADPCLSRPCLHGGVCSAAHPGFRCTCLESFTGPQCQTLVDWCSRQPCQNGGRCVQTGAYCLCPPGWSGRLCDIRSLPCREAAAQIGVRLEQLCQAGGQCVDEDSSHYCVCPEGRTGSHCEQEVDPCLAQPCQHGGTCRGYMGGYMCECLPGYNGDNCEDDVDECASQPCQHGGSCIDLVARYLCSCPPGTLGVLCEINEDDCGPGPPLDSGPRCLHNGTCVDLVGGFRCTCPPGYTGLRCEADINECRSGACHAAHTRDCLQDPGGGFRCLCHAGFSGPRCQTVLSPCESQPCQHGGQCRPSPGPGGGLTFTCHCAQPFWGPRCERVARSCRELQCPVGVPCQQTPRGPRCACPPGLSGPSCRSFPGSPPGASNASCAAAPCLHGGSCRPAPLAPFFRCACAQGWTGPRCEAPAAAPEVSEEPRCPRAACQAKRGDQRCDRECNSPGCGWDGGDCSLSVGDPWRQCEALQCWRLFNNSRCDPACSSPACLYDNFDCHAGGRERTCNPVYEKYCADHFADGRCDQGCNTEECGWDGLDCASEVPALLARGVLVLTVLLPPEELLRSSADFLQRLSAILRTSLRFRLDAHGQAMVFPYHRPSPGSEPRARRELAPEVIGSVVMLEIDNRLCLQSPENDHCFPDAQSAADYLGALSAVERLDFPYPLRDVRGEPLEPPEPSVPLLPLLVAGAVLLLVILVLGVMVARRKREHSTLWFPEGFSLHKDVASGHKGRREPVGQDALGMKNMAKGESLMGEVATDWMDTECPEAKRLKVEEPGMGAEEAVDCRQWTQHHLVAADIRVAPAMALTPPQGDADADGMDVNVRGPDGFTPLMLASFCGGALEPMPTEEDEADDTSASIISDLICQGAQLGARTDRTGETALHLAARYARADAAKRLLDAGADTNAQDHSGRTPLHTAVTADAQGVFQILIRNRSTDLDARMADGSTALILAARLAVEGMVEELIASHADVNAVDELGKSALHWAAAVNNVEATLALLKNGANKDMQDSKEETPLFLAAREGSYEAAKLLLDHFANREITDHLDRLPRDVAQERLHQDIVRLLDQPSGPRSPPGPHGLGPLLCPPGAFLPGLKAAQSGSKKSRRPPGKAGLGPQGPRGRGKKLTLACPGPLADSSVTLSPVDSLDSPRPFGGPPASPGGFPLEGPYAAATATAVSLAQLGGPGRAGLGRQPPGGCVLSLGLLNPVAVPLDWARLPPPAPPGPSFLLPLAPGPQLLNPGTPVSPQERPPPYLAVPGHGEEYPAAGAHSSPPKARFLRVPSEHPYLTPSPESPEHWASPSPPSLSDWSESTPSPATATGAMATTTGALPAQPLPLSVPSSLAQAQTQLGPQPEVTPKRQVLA
A short description of assay [20]: small-molecule microarray binders of probe aEGFR, primary screen, biochemical, biotinylated probe, 635/667 nm fluorescence (AID 1097).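 Further: probe is a biotinylated anti-EGFR antibody binding compounds printed on slides; score combines fluorescence near 667 nm and signal to noise of each spot.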 Particulars: higher = more signal.

Activity calls are given as the source filed them.

In the case of `CC(=O)N1CC2(CC2)CC1c1ccccc1` (stereo not given), the composite z-score in assay [1] was 0.392; in assay [2], 1.04; in assay [3] it was -0.14; in [4], 0.242; in assay [5] it was 0.437; in [6] it was 0.163. For the same compound, the composite z-score in assay [7] came out at 0.413; in [9] it was 0.661; in assay [10] it was 0.533; in assay [11], 0.594; in assay [15], 1.19; in [17], 0.0423. Also, the composite z-score in [18] came out at 0.423; in [19], 0.251; in [20], 0.0986. In addition, the z-score in assay [8] was 2.2 (inactive); in assay [12], -0.999 (inactive); in [13], 0.661 (inactive); in [14] it was 0.218 (inactive); in assay [16], 0.0425 (inactive).
Regarding `CC1CC/C=C\[C@H]2OC34C=CCN(C(C)C)C(=O)[C@H]3N(CCO)C(=O)[C@@H]4C2C(=O)O1` (stereo not given in full), the composite z-score was 0.689 in assay [1]; 0.987 in assay [2]; -0.159 in [3]; -0.228 in [4]; -1.19 in assay [5]; 1.08 in assay [6]. Also, the composite z-score is 1.23 in assay [7]; -0.662 in assay [9]; -0.134 in assay [10]; -0.138 in assay [11]; -0.021 in [15]; -0.159 in assay [17]. In addition, the values for the composite z-score in assay [18], in assay [19] and in assay [20] were -1.87, -0.355 and -0.281, respectively. For the same compound, the z-score in assay [8] was 0.0746 (inactive); in assay [12], 0.114 (inactive); in [13], -0.486 (inactive); in [14], 0.323 (inactive); in assay [16] it was 1.48 (inactive).
As to `COc1ccc(C(=O)Nc2ccc(CN3C(=O)[C@]4(O[C@H](CC(=O)N5Cc6ccccc6C[C@H]5CO)[C@@H]([Si](C)(C)c5ccc(OC)cc5)[C@@H]4C)c4ccccc43)cc2)cc1`, the composite z-score is -0.402 in [1]; 0.716 in [2]; -0.0785 in assay [3]; 0.357 in [4]; 0.397 in [5]; 1.48 in assay [6]. In addition, the composite z-score in assay [7] was 0.95; in assay [9] it was 0.0491; in assay [10], -0.0618; in assay [11] it was 1.56; in [15], 1.77; in [17], -0.145. Also, the composite z-score in [18] was 1.34; in assay [19], 1.13; in assay [20], -0.096. Also, the z-score in assay [8] is -1.89 (inactive); in [12] it was 0.186 (inactive); in assay [13], 1.04 (inactive); in assay [14] it was 3.94 (inactive); in assay [16] it was 0.315 (inactive).
Regarding `CCCCCCc1nc(Cc2cc(OC)c(OC)c(OC)c2)cc2c1[Si](C(C)C)(C(C)C)OC2`, the composite z-score is -0.288 in assay [1]; -0.117 in assay [2]; -0.0909 in assay [3]; 0.0277 in assay [4]; -0.196 in [5]; -0.184 in [6]. For the same compound, the composite z-score in assay [7] was -0.434; in [9], -0.0763; in assay [10], -0.0427; in assay [11] it was -0.114; in [15], -0.233; in [17], -0.0985. Besides, the composite z-score in assay [18] is 0.158; in assay [19], -0.0693; in [20], -0.232. Besides, the z-score in [8] is 1.06 (inactive); in assay [12] it was 0.654 (inactive); in assay [13], -0.0595 (inactive); in assay [14] it was 0.0907 (inactive); in [16] it was -0.527 (inactive).
For the compound `COC(=O)C1(CC(C)C)C=C2C(=C(c3ccccc3)C(=O)C2C)CN1` (stereo not given), the composite z-score in assay [1] amounted to 1.92; in assay [2] it was 0.442; in assay [3] it was 0.669; in assay [4] it was 0.746; in assay [5], 1.1; in assay [6] it was 1.02. For the same compound, the composite z-score is 0.78 in assay [7]; 1.15 in assay [9]; 0.935 in assay [10]; -0.291 in assay [11]; 2.16 in assay [15]; 1.1 in assay [17]. In addition, the composite z-score is -1.13 in [18], 0.141 in assay [19] and 0.917 in [20]. The z-score in assay [8] was 1.19 (inactive); in assay [12] it was -0.201 (inactive); in [13], 0.424 (inactive); in assay [14], 1.71 (inactive); in [16], -0.326 (inactive).
